Records with an inconclusive call do not appear. The source made the active and inactive calls. Unless noted, the call rests on the fitted dose curve; in most records, active means well fitted curve in the direction sought with a large enough effect; inconclusive means small, poorly fitted or top-dose-only effect, or another doubt; inactive means no such curve, though single readings can be large; an effect the other way counts as inactive or inconclusive.
How the values were obtained:
[1] = biological target: Lysosomal acid glucosylceramidase (Homo sapiens) (UniProt P04062); assay: Glucocerebrosidase-p2 (AID 348; in the data active means potency below about 10 µM; further: potency means the concentration at half of the fitted maximal effect); conditions: purified GBA, blue fluorogenic substrate, 40 min
How it was run: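 Compounds titrated from 0.6 nM upwards against 0.2 nM enzyme in pH 5.9 citric acid/KH2PO4, taurocholate, tween-20; blue fluorogenic substrate 80 uM, 40 min room temperature, stopped and read Ex 365/Em 440 for AC50.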

[2] = AP1 Signaling Pathway (AID 357; active means well fitted curve in either direction with a large enough effect, not every such curve was filed as active;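 further: ME-180 reporter cells stimulated with EGF at its EC50 level; on the % scale 0 is the no-effect control and ±100 the full control effect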)
How it was run: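 A ratiometric CCF4 readout (405 nm excitation; 460 and 530 nm emission) quantified AP-1-driven beta-lactamase in ME-180 cells after 5 h with compound and EC50 EGF; AC50 values were derived for activators and inhibitors.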

[3] = biological target: Cytochrome P450 1A2 (Homo sapiens) (UniProt P05177); assay: p450-cyp1a2 (AID 410; calls by dose curve;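 further: -100% = full effect of reference inhibitor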)
How it was run: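 Human CYP1A2 (20nM) demethylated Luciferin-ME at its Km (100uM) in 100mM KPO4. After 10 min compound preincubation, NADPH regeneration ran the reaction 60 min at room temperature. Luciferin was read by luminescence, normalized to 57 uM furafylline.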

[4] = NFAT Signaling Pathway (AID 444; active means well fitted curve in either direction with a large enough effect, not every such curve was filed as active;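 further: carbachol stimulus at about its EC50 of 1 µM final; on the % scale 0 is the no-effect control and ±100 the full control effect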); conditions: Jurkat NFAT-bla M1, carbachol, beta-lactamase ratio, 5 h; at 17.2 µM (top of the series) unless noted
How it was run: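 Read-out: CCF4 FRET ratio (460 nm/530 nm) after 1 h RT dye loading, used for %activity and AC50 from titration series. Cells: Jurkat NFAT-β-lactamase/M1 line, treated with compound plus 1 uM carbachol for 5 h, 37 °C.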

[5] = Stat Signaling Pathway (AID 446; active means well fitted curve in either direction with a large enough effect, not every such curve was filed as active;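 further: ME-180 cervical cancer cells given 40 pM IL-6 alongside compound; SIE-controlled beta-lactamase reporter measured as 460/530 nm FRET emission ratio; on the % scale 0 is the no-effect control and ±100 the full control effect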)
How it was run: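 IL-6/STAT signaling read in ME-180 cells via an SIE beta-lactamase reporter. Stimulus was 40 pM IL-6 (its AC50) for 5 hrs, so both activation and inhibition register.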

[6] = biological target: Glucocorticoid receptor (Homo sapiens) (UniProt P04150); assay: GR-GFP Redistribution (AID 450;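 active means compounds whose dose series gives a full or clear partial fitted curve of increased nuclear translocation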; further: potency means the concentration at half of the fitted maximal effect); conditions: U2OS GR-GFP nuclear translocation, laser cytometry, 2 h
[7] = biological target: Glucocorticoid receptor (Homo sapiens) (UniProt P04150); assay: GR-EFC Redistribution (AID 451; calls by dose curve; further: potency means the concentration at half of the fitted maximal effect); conditions: CHO-K1 GR-EFC translocation, beta-gal luminescence, 2 h
How it was run: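 Translocation of GR-ED fusion to nuclear EA restores b-gal, read by luminescence after 1 h room-temperature detection. Engineered CHO-K1 biosensor cells, 1,000/well, exposed 2 h at 37 C to titrations up to 46 uM final.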

[8] = biological target: Mitogen-activated protein kinase 10 (Mus musculus) (UniProt Q61831); assay: JNK3 AlphaScreen Assay (AID 530; active means well fitted curve in either direction with a large enough effect, not every such curve was filed as active;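 further: kinase came from lysate of stimulated human HepG2 cells; signal reports phosphorylation of biotinylated GST-cJun 1-79 at Ser73 with 10 µM ATP; on the % scale 0 is the no-effect control and ±100 the full control effect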)
How it was run: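 Room-temperature AlphaScreen kinase assay; pre-activated HepG2 lysate as JNK3 source, biotin-GST-cJun(1-79) substrate, 10 uM ATP, compound 15 min preincubation.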

[9] = biological target: 3',5'-cyclic-AMP phosphodiesterase 4B (Homo sapiens) (UniProt Q07343); assay: qHTS Assay for Inhibitors of PDE-IV (AID 607; active means well fitted activation curve with a large enough effect in the main read-out, with a control signal flat, not every such curve was filed as active; further: % of control where 0% means no effect)
How it was run: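 Live HEK293 cells with a modified cyclic nucleotide-gated (CNG) channel report intracellular cAMP via membrane-potential dye fluorescence (ex 535/em 590 nm). Endogenous PDE-IV was targeted. Compounds were tested at up to 22.9 uM final; RO 20-1724 100 uM served as control.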

[10] = biological target: ATP-dependent 6-phosphofructokinase (Trypanosoma brucei brucei) (UniProt O15648); assay: qHTS Assay to Find Inhibitors of T. brucei phosphofructokinase: hit validation (AID 492961)
How it was run: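 Measures ADP output of PFK (1.25 nM) at 0.1 mM ATP, 0.5 mM F6P, pH 8.0 TEA buffer with 5 mM MgCl2. No-enzyme wells define full inhibition; uninhibited enzyme wells define zero.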

[11] = biological target: Ubiquitin carboxyl-terminal hydrolase 1 (Homo sapiens) (UniProt O94782); assay: Inhibitors of USP1/UAF1: Pilot qHTS (AID 504865);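 further: rhodamine fluorescence freed from ubiquitin-rhodamine substrate followed over time; top concentration of the series differs between compounds; on the % scale 0 is the no-effect control and ±100 the full control effect; nearly all actives have a fitted effect of over 35% in size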
How it was run: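 Deubiquitinase activity followed as kinetic rhodamine fluorescence release from 150 nM Ub-Rho. 1 nM USP1/UAF1 with compound, after 15 min room-temperature preincubation, in HEPES pH 7.8 buffer containing TCEP, EDTA, BSA and Tween-20.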

[12] = biological target: Luciferin 4-monooxygenase (Photinus pyralis) (UniProt P08659); assay: Biochemical firefly luciferase enzyme assay for NPC (AID 624030);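 further: purified P. pyralis luciferase at 10 nM with luciferin and ATP substrate; 0% = DMSO and -100% = full luciferase inhibition by PTC124 control; nearly all actives have a fitted effect of over 70% in size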
How it was run: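 Direct inhibition of firefly luciferase enzyme (10 nM final, 50 mM Tris Acetate) assessed by luminescence within 5 minutes. Percent activity scaled between DMSO and PTC124 positive control, with concentration-effect curves classified by fit quality and response.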

[13] = S16 Schwann cell viability assay (CellTiter-Glo assay) (AID 624031);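 further: native untransfected S16 rat Schwann cells; cellular ATP luminescence as a viability measure; plate controls were DMSO-treated cells for no effect and cell-free wells for full effect; nearly all actives have a fitted effect of over 70% in size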
How it was run: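 Cells were seeded at 500-750 per well in phenol red-free DMEM with 10% FBS and left overnight. Compounds or DMSO were pinned in, incubation ran 24 h at 37 °C/5% CO2, then CellTiter-Glo reagent was added and luminescence measured.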

[14] = S16 Schwann cell PMP22 intronic element firefly luciferase assay (AID 624032);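 further: plate controls were DMSO for no effect and PTC124 positive control mean for full effect; nearly all actives have a fitted effect of over 30% in size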
How it was run: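 Luciferase reporter of PMP22 intronic-element expression in stably transfected S16 rat Schwann cells, read by ONE-Glo luminescence after 24 h compound exposure at 37 C. Activity scaled between DMSO (0%) and positive-control PTC124; concentration-effect curves quality-classified.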

[15] = qHTS profiling for inhibitors of Plasmodium falciparum proliferation (AID 504749);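 further: 0% = DMSO vehicle and full inhibition = artemisinin control; nearly all actives have a fitted effect of over 60% in size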; conditions: P. falciparum in erythrocytes, SYBR Green DNA, 72 h, at 28.7 µM (top of the series)
How it was run: (§1)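 Three-day growth assay of blood-stage parasites in erythrocytes (0.3% parasitemia, 2.5% hematocrit) at 37 C, 5% CO2, quantified by SYBR Green DNA staining after overnight detergent lysis.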

3D7 = assay: as above; conditions: P. falciparum in erythrocytes, SYBR Green DNA, 72 h; series mostly up to 12.8 µM
How it was run: as §1

7G8 = assay: as above; conditions: P. falciparum in erythrocytes, SYBR Green DNA, 72 h; series mostly up to 12.8 µM
How it was run: as §1

AA1029 = assay: as above; conditions: P. falciparum in erythrocytes, SYBR Green DNA, 72 h; series mostly up to 12.8 µM
How it was run: as §1

AS120 = assay: as above; conditions: P. falciparum in erythrocytes, SYBR Green DNA, 72 h; series mostly up to 12.8 µM
How it was run: as §1

ATS189 = assay: as above; conditions: P. falciparum in erythrocytes, SYBR Green DNA, 72 h; series mostly up to 12.8 µM
How it was run: as §1

ATS95 = assay: as above; conditions: P. falciparum in erythrocytes, SYBR Green DNA, 72 h; series mostly up to 12.8 µM
How it was run: as §1

C2A = assay: as above; conditions: P. falciparum in erythrocytes, SYBR Green DNA, 72 h; series mostly up to 12.8 µM
How it was run: as §1

CP185 = assay: as above; conditions: P. falciparum in erythrocytes, SYBR Green DNA, 72 h; series mostly up to 12.8 µM
How it was run: as §1

CP191 = assay: as above; conditions: P. falciparum in erythrocytes, SYBR Green DNA, 72 h; series mostly up to 12.8 µM
How it was run: as §1

CP192 = assay: as above; conditions: P. falciparum in erythrocytes, SYBR Green DNA, 72 h; series mostly up to 12.8 µM
How it was run: as §1

CP194 = assay: as above; conditions: P. falciparum in erythrocytes, SYBR Green DNA, 72 h; series mostly up to 12.8 µM
How it was run: as §1

CP201 = assay: as above; conditions: P. falciparum in erythrocytes, SYBR Green DNA, 72 h; series mostly up to 12.8 µM
How it was run: as §1

CP203 = assay: as above; conditions: P. falciparum in erythrocytes, SYBR Green DNA, 72 h; series mostly up to 12.8 µM
How it was run: as §1

CP211 = assay: as above; conditions: P. falciparum in erythrocytes, SYBR Green DNA, 72 h; series mostly up to 12.8 µM
How it was run: as §1

CP215 = assay: as above; conditions: P. falciparum in erythrocytes, SYBR Green DNA, 72 h; series mostly up to 12.8 µM
How it was run: as §1

CP217 = assay: as above; conditions: P. falciparum in erythrocytes, SYBR Green DNA, 72 h; series mostly up to 12.8 µM
How it was run: as §1

CP237 = assay: as above; conditions: P. falciparum in erythrocytes, SYBR Green DNA, 72 h; series mostly up to 12.8 µM
How it was run: as §1

CP238 = assay: as above; conditions: P. falciparum in erythrocytes, SYBR Green DNA, 72 h; series mostly up to 12.8 µM
How it was run: as §1

CP247 = assay: as above; conditions: P. falciparum in erythrocytes, SYBR Green DNA, 72 h; series mostly up to 12.8 µM
How it was run: as §1

CP250 = assay: as above; conditions: P. falciparum in erythrocytes, SYBR Green DNA, 72 h; series mostly up to 12.8 µM
How it was run: as §1

CP252 = assay: as above; conditions: P. falciparum in erythrocytes, SYBR Green DNA, 72 h; series mostly up to 12.8 µM
How it was run: as §1

Glucocorticoid receptor (Homo sapiens), sequence (P04150 whole entry, looked up, the tested form may be a part): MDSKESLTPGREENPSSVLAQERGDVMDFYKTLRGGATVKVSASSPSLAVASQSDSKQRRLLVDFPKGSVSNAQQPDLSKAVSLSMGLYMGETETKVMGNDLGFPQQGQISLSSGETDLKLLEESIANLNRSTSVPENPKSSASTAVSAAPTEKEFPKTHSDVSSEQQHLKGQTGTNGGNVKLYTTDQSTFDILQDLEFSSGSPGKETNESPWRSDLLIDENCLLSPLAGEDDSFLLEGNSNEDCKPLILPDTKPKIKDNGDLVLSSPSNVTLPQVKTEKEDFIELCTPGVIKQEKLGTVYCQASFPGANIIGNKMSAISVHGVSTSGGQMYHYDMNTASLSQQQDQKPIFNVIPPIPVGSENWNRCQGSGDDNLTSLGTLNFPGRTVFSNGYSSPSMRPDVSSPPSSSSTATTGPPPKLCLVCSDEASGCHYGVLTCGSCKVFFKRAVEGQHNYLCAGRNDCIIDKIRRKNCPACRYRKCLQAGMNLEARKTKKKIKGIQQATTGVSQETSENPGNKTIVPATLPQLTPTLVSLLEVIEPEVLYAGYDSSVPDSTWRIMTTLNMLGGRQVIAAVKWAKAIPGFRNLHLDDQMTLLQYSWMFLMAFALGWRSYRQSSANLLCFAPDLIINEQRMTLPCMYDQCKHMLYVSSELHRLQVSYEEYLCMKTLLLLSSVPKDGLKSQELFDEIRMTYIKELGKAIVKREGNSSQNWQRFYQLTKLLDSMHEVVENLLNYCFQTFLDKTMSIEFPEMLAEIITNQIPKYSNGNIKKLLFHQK
Lysosomal acid glucosylceramidase (Homo sapiens), sequence (P04062 whole entry, looked up): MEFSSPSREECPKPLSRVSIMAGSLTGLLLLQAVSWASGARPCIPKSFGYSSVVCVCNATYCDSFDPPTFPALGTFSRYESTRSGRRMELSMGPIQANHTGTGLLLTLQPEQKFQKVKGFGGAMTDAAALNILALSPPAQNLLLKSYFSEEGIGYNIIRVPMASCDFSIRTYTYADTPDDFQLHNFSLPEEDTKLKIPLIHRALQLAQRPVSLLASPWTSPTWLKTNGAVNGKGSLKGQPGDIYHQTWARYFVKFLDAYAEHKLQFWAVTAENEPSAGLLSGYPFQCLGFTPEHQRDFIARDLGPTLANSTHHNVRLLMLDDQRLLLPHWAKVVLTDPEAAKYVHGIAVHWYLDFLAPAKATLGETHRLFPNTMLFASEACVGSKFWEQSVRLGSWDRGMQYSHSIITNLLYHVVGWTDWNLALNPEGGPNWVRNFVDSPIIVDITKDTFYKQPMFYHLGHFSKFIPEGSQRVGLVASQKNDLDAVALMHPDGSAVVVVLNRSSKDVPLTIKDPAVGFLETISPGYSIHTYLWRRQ
ATP-dependent 6-phosphofructokinase (Trypanosoma brucei brucei), sequence (O15648 whole entry, looked up): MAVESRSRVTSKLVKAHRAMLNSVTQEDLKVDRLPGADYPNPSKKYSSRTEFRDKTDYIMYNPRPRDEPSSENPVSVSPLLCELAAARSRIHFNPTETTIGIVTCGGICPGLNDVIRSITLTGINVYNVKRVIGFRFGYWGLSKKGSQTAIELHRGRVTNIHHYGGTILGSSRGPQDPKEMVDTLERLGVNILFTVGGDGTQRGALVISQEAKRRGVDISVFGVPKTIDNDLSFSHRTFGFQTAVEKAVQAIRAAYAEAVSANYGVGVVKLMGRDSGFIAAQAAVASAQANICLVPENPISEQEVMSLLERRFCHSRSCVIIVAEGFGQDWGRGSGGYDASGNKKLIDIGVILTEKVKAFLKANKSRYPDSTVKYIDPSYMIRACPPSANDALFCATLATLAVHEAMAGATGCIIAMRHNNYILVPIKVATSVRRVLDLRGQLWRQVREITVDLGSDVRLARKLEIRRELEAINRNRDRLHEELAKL
Ubiquitin carboxyl-terminal hydrolase 1 (Homo sapiens), sequence (O94782 whole entry, looked up): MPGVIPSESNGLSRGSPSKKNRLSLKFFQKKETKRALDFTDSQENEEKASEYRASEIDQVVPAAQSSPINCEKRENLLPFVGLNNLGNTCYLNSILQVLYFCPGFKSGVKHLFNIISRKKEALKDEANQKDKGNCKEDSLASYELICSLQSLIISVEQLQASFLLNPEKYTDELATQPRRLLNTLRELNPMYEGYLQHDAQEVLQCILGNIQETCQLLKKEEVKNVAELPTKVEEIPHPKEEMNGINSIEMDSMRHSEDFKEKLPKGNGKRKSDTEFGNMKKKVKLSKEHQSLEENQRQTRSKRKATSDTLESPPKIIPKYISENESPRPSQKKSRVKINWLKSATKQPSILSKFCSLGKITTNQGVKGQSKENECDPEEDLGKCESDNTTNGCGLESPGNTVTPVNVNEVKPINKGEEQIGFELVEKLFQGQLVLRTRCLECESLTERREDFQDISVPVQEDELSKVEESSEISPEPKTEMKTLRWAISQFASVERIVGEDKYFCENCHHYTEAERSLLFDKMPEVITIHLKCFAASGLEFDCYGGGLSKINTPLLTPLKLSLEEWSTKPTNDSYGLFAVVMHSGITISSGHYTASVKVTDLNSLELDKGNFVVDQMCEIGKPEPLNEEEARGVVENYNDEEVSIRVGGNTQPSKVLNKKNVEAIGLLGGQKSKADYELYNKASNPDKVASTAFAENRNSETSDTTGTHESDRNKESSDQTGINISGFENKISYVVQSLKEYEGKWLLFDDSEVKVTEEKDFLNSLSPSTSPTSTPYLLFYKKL
Luciferin 4-monooxygenase (Photinus pyralis), sequence (P08659 whole entry, looked up): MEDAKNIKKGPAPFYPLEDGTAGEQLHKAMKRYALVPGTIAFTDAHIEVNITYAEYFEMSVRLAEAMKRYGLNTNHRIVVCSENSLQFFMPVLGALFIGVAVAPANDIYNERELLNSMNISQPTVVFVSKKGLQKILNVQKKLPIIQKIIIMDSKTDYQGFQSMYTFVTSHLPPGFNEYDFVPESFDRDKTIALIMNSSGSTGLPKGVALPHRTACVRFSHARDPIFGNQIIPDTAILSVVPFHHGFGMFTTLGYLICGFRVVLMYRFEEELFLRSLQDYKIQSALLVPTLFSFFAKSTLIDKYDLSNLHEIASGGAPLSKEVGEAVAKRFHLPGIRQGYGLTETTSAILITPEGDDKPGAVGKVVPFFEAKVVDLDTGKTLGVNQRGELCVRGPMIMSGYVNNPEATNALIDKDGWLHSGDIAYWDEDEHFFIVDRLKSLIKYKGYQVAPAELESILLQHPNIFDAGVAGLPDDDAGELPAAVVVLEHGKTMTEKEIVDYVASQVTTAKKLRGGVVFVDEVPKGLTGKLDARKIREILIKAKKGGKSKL
3',5'-cyclic-AMP phosphodiesterase 4B (Homo sapiens), sequence (Q07343 whole entry, looked up): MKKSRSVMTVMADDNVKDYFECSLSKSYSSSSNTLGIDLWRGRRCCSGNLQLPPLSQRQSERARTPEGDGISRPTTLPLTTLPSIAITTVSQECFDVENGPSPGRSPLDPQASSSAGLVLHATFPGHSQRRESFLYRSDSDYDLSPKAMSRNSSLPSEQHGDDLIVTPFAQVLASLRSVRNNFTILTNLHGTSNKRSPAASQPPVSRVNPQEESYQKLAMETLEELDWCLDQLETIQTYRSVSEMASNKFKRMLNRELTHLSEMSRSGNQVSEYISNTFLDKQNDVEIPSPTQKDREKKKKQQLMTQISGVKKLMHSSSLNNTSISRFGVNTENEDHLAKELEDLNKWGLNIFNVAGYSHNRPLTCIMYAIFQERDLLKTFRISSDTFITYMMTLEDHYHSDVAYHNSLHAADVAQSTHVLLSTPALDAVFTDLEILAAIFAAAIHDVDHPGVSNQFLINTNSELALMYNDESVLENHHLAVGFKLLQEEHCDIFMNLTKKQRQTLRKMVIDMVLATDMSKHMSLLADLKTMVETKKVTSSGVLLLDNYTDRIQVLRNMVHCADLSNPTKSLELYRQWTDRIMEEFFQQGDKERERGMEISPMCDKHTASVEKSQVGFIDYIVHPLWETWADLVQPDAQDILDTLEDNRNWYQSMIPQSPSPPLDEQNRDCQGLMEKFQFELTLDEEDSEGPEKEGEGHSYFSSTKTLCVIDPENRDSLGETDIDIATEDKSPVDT
Cytochrome P450 1A2 (Homo sapiens), sequence (P05177 whole entry, looked up): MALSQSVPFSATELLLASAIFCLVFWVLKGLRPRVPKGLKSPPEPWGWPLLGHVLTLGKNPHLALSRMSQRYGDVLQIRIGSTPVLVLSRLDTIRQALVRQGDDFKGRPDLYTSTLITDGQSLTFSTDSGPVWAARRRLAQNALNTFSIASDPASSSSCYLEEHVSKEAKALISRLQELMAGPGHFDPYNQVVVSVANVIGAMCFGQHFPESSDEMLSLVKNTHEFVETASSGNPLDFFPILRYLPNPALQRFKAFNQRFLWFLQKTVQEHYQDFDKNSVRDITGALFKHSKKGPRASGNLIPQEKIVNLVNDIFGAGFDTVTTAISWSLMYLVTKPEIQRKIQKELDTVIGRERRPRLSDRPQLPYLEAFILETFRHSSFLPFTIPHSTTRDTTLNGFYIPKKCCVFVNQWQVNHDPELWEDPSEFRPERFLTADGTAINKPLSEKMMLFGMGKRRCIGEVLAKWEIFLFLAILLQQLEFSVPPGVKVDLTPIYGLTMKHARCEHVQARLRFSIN

O=C(O)[C@@H]1CCCN1
inactive: Potency [1] > 11.4 µM | outcome [2] | Potency [3] | activity change, negative = inhibition [4] -2.98% [at 7.69 µM] | outcome [5] | Potency [6] > 46 µM | Potency [7] > 9.22 µM | Potency [8] | outcome [9] | outcome [10] | Potency [11] | Potency [12] | outcome [13] | Potency [14] | activity, negative = inhibition ([15]; parasite line A) 3.04% | activity, negative = inhibition ([15]; parasite line B) -1.27% | Potency (3D7) | Potency (7G8) | Potency (AA1029) | Potency (AS120) | Potency (ATS189) | Potency (ATS95) | Potency (C2A) | Potency (CP185) | Potency (CP191) | Potency (CP192) | Potency (CP194) | Potency (CP201) | Potency (CP203) | Potency (CP211) | Potency (CP215) | Potency (CP217) | Potency (CP237) | Potency (CP238) | Potency (CP247) | Potency (CP250) | Potency (CP252)

Source: PubChem BioAssay (NCATS)
